The values below come from PubChem BioAssay (EPA / NIEHS).

Calls of active or inactive are those of the source. How the source made its calls: active means hit-call score of the fitted dose curve at least 0.9, where 1 is the maximum; inactive means score below 0.9.

Read-out in assay [1]: TIMP metallopeptidase inhibitor 1 (TIMP1), TIMP1 (gene 7076)
The assay can be described thus: BSK_hDFCGF_TIMP1: BioMAP Diversity Plus: hDFCGF Assay for TIMP metallopeptidase inhibitor 1 (TIMP1) Biomarker Activity (AID 2283062). The note with it: primary human foreskin fibroblasts; actives raise or lower the signal. An outline of the steps: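 Primary human foreskin fibroblasts in the hDFCGF system were dosed with compound for 24 h, then TIMP-1 was measured by ELISA. Activity was fitted bidirectionally relative to DMSO control; parallel SRB staining assessed cytotoxicity.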

Read-out in assay [2]: Monokine induced gamma interferon (MIG), CXCL9 (gene 4283)
The assay can be described thus: BSK_hDFCGF_MIG: BioMAP Diversity Plus: hDFCGF Assay for Monokine induced gamma interferon (MIG) Biomarker Activity (AID 2283063). The note with it: primary human foreskin fibroblasts; actives raise or lower the signal. In outline:
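ELISA read-out of MIG from primary human dermal fibroblasts 24 h post-dosing. Gain or loss of signal fitted bidirectionally, DMSO as baseline.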

Read-out in assay [3]: Matrix Metallopeptidase 1 (MMP1), MMP1 (gene 4312)
As to the kind of experiment: BSK_hDFCGF_MMP1: BioMAP Diversity Plus: hDFCGF Assay for Matrix Metallopeptidase 1 (MMP1) Biomarker Activity (AID 2283064). The settings on record: primary human foreskin fibroblasts; actives raise or lower the signal. In outline:
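hDFCGF primary fibroblasts (human foreskin); chemical added; 24 h; MMP1 by ELISA; bidirectional fit vs DMSO.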

Read-out in assay [4]: Vascular cell adhesion molecule 1 (VCAM1), VCAM1 (gene 7412)
As to the kind of experiment: BSK_hDFCGF_VCAM1: BioMAP Diversity Plus: hDFCGF Assay for Vascular cell adhesion molecule 1 (VCAM1) Biomarker Activity (AID 2283065).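 On AC50: VCAM-1 protein level quantified by ELISA after 24 h chemical exposure.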 The settings on record: primary human foreskin fibroblasts; actives raise or lower the signal. In outline: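 Primary human foreskin fibroblasts (hDFCGF system) were dosed with chemical and VCAM-1 was measured by ELISA 24 h later. Bidirectional curve fitting used DMSO as negative control and activity baseline.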

Read-out in assay [5]: Plasminogen activator inhibitor-1 (PAI1), SERPINE1 (gene 5054)
The assay can be described thus: BSK_hDFCGF_PAI1: BioMAP Diversity Plus: hDFCGF Assay for Plasminogen activator inhibitor-1 (PAI1) Biomarker Activity (AID 2283066). The settings on record: primary human foreskin fibroblasts; actives raise or lower the signal. In outline:
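Primary dermal fibroblasts (human foreskin), hDFCGF system; compound 24 h; PAI-1 by ELISA; bidirectional fit vs DMSO control.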

Read-out in assay [6]: Intercellular Adhesion Molecule 1 (ICAM1), ICAM1 (gene 3383)
The assay can be described thus: BSK_KF3CT_ICAM1: BioMAP Diversity Plus: KF3CT Assay for Intercellular Adhesion Molecule 1 (ICAM1) Biomarker Activity (AID 2283067). The settings on record: primary human keratinocytes with fibroblasts; actives raise or lower the signal. In outline: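 Human keratinocyte plus foreskin fibroblast primary co-culture was exposed to chemical for 24 h. ICAM-1 was then quantified by ELISA, and the data were fit bidirectionally against DMSO as the negative control and baseline.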

Read-out in assay [7]: Interferon-gamma inducible Protein 10 (IP10), CXCL10 (gene 3627)
As to the kind of experiment: BSK_KF3CT_IP10: BioMAP Diversity Plus: KF3CT Assay for Interferon-gamma inducible Protein 10 (IP10) Biomarker Activity (AID 2283068). The note with it: primary human keratinocytes with fibroblasts; actives raise or lower the signal. In outline:
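Human keratinocyte plus foreskin fibroblast primary co-culture exposed to test chemical for 24 h; IP-10 measured by ELISA. Concentration-response fitted bidirectionally against DMSO control as baseline.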

A short description of assay [8]: BSK_KF3CT_SRB: Viability Assessment in the BioMAP Diversity Plus: KF3CT Assay (AID 2283069).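 Further: total protein by sulforhodamine B staining as a cytotoxicity measure; read 24 h after compound addition; fitted for both signal gain and loss against DMSO baseline.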 The note with it: primary human keratinocytes with fibroblasts. An outline of the steps:
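Keratinocytes co-cultured with foreskin fibroblasts (human primary); chemical added, 24 h; fix 10% TCA, stain 0.1% SRB, A560. Bidirectional fit vs DMSO.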

Read-out in assay [9]: Interleukin-1 alpha (IL1a), IL1A (gene 3552)
As to the kind of experiment: BSK_KF3CT_IL1a: BioMAP Diversity Plus: KF3CT Assay for Interleukin-1 alpha (IL1a) Biomarker Activity (AID 2283070). The note with it: primary human keratinocytes with fibroblasts; actives raise or lower the signal. In outline:
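Chemicals were dosed onto co-cultured human keratinocytes and foreskin fibroblasts, IL-1a was quantified by ELISA at 24 h, and activity was fitted in both directions relative to DMSO controls.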

Read-out in assay [10]: TIMP metallopeptidase inhibitor 2 (TIMP2), TIMP2 (gene 7077)
The assay can be described thus: BSK_KF3CT_TIMP2: BioMAP Diversity Plus: KF3CT Assay for TIMP metallopeptidase inhibitor 2 (TIMP2) Biomarker Activity (AID 2283071). The note with it: primary human keratinocytes with fibroblasts; actives raise or lower the signal. An outline of the steps:
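Cells: human keratinocytes co-cultured with foreskin fibroblasts. Treat with chemical, 24 h. Measure TIMP-2 by ELISA; fit curves bidirectionally vs DMSO baseline.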

Read-out in assay [11]: Transforming growth factor beta 1 (TGFb1), TGFB1 (gene 7040)
The assay can be described thus: BSK_KF3CT_TGFb1: BioMAP Diversity Plus: KF3CT Assay for Transforming growth factor beta 1 (TGFb1) Biomarker Activity (AID 2283072). The settings on record: primary human keratinocytes with fibroblasts; actives raise or lower the signal. In outline:
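Primary human skin cells (keratinocytes, foreskin fibroblasts) were co-cultured, exposed to test chemical and sampled at 24 h. TGF-b1 levels were measured by ELISA and fitted bidirectionally relative to DMSO.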

Read-out in assay [12]: C-C motif chemokine 2 (Homo sapiens) (UniProt P13500)
The assay can be described thus: BSK_KF3CT_MCP1: BioMAP Diversity Plus: KF3CT Assay for Monocyte Chemoattractant Protein 1 (MCP1/CCL2) Biomarker Activity (AID 2283073). The settings on record: primary human keratinocytes with fibroblasts; actives raise or lower the signal. An outline of the steps:
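Human keratinocyte plus foreskin fibroblast primary co-culture exposed to chemical for 24 h. MCP-1 levels measured by ELISA. Bidirectional curve fitting relative to DMSO negative control as baseline.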

Read-out in assay [13]: Matrix Metallopeptidase 9 (MMP9), MMP9 (gene 4318)
The assay can be described thus: BSK_KF3CT_MMP9: BioMAP Diversity Plus: KF3CT Assay for Matrix Metallopeptidase 9 (MMP9) Biomarker Activity (AID 2283074).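 On AC50: MMP9 protein level quantified by ELISA in the co-culture.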 The note with it: primary human keratinocytes with fibroblasts; actives raise or lower the signal. An outline of the steps:
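Human keratinocyte/foreskin fibroblast co-culture; compound added; 24 h; MMP-9 by ELISA; bidirectional fit vs DMSO baseline.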

Read-out in assay [14]: urokinase plasminogen activator (uPA), PLAU (gene 5328)
The assay can be described thus: BSK_KF3CT_uPA: BioMAP Diversity Plus: KF3CT Assay for urokinase plasminogen activator (uPA) Biomarker Activity (AID 2283075). The settings on record: primary human keratinocytes with fibroblasts; actives raise or lower the signal. In outline: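 ELISA readout of uPA, analyzed for signal gain or loss relative to DMSO, from a human primary keratinocyte–foreskin fibroblast co-culture measured 24 h after chemical treatment.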

Read-out in the next assay: CD40, CD40 (gene 958)
As to the kind of experiment: BSK_LPS_CD40: BioMAP Diversity Plus: LPS Assay for CD40 Biomarker Activity (AID 2283076). The note with it: primary human HUVEC with PBMC; actives raise or lower the signal. An outline of the steps:
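Primary human umbilical vein endothelial cells co-cultured with peripheral blood mononuclear cells, LPS-stimulated, were dosed with chemical and read 24 h later. CD40 levels were measured by ELISA and fitted bidirectionally against DMSO as negative control and baseline.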

Read-out in assay [15]: E-selectin (Homo sapiens) (UniProt P16581)
The assay can be described thus: BSK_LPS_Eselectin: BioMAP Diversity Plus: LPS Assay for Eselectin Biomarker Activity (AID 2283077). The note with it: primary human HUVEC with PBMC; actives raise or lower the signal. In outline:
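Human umbilical vein endothelial cells co-cultured with peripheral blood mononuclear cells under LPS stimulation; E-selectin measured by ELISA 24 h after chemical dosing. Activity fitted bidirectionally against DMSO as negative control and baseline.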

Read-out in assay [16]: Interleukin-8 (IL8), CXCL8 (gene 3576)
The assay can be described thus: BSK_LPS_IL8: BioMAP Diversity Plus: LPS Assay for Interleukin-8 (IL8) Biomarker Activity (AID 2283078). The settings on record: primary human HUVEC with PBMC; actives raise or lower the signal. In outline:
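Human umbilical vein endothelial cells co-cultured with PBMC were stimulated with LPS; IL-8 levels were measured by ELISA 24 h after chemical dosing. Activity was fitted bidirectionally against DMSO as negative control and baseline.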

A short description of assay [17]: BSK_LPS_SRB: Viability Assessment in the BioMAP Diversity Plus: LPS Assay (AID 2283079).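 Further: total protein by sulforhodamine B absorbance as a cytotoxicity measure; measured one day after compound addition; fitted in both directions against DMSO so loss or gain of signal counts.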 The settings on record: primary human HUVEC with PBMC. An outline of the steps:
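Human umbilical vein endothelial cells co-cultured with PBMC (LPS system) were dosed for 24 h. Total protein was stained with 0.1% sulforhodamine B after 10% TCA fixation, read at 560 nm, and fitted bidirectionally against DMSO baseline.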

Read-out in assay [18]: Interleukin-1 alpha (IL1a), IL1A (gene 3552)
As to the kind of experiment: BSK_LPS_IL1a: BioMAP Diversity Plus: LPS Assay for Interleukin-1 alpha (IL1a) Biomarker Activity (AID 2283080). The note with it: primary human HUVEC with PBMC; actives raise or lower the signal. In outline:
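Human umbilical vein endothelial cells co-cultured with peripheral blood mononuclear cells were LPS-stimulated and exposed to test chemicals for 24 h. IL-1 alpha was quantified by ELISA, with bidirectional curve fitting against DMSO as the negative control and baseline.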

Read-out in assay [19]: Monocyte Chemoattractant Protein-1 (MCP1), CCL2 (gene 6347)
As to the kind of experiment: BSK_LPS_MCP1: BioMAP Diversity Plus: LPS Assay for Monocyte Chemoattractant Protein-1 (MCP1) Biomarker Activity (AID 2283081).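 On AC50: co-culture stimulated with LPS; secreted MCP-1 protein quantified by ELISA in culture supernatant.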 The note with it: primary human HUVEC with PBMC; actives raise or lower the signal. An outline of the steps:
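HUVEC plus PBMC co-culture (human primary cells, LPS system) exposed to test chemical for 24 h; MCP-1 measured by ELISA. Bidirectional curve fitting against DMSO baseline; parallel SRB total-protein staining flags overt cytotoxicity.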

A word on the AC50: it is the concentration at which the activity in the assay is half-maximal.

Sequence of E-selectin (Homo sapiens) (P16581 whole entry, looked up): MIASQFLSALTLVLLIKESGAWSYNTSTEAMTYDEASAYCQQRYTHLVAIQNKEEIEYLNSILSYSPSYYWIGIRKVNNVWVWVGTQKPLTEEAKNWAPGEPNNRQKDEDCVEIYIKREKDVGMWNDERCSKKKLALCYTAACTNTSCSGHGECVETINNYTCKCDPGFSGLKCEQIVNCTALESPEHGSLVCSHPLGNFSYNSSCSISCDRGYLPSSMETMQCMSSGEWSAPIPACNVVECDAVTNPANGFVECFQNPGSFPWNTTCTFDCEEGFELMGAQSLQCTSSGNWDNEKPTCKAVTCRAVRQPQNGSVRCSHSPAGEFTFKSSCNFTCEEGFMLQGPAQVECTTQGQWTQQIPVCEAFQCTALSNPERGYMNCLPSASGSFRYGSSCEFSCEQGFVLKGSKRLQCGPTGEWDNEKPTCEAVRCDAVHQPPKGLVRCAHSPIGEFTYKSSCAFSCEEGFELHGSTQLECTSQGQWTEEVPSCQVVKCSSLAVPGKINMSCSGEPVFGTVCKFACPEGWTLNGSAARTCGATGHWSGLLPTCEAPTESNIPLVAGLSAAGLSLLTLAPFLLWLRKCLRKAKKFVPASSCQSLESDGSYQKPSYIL

On to `CCOc1cccc(-n2cc(C(=O)N3CCN(c4cc(C(=O)O)c5ccccc5c4)CC3)nc2-c2ccc(C)cc2)c1`, for which the AC50 in [1] is 13.3 µM (active); in assay [2], 26.3 µM (active); in [3], 16.5 µM (active); in assay [4], 12.9 µM (active); in assay [5] it was 6.1 µM (active); in assay [6], 30.5 µM (active). Also, the concentration at half-maximal activity (AC50) in [7] is 29.2 µM (active); in [8], 21.3 µM (active); in assay [9] it was 30.1 µM (active); in [10] it was 14.7 µM (active); in [11] it was 14.4 µM (active); in assay [12], 19.2 µM (active). In addition, the AC50 was 19.7 µM (active) in assay [13]; 31.2 µM (active) in assay [14]; 14.2 µM (active) in the assay with CD40, CD40 (gene 958); 31.3 µM (active) in assay [15]; 27.2 µM (active) in [16]; 13.7 µM (active) in assay [17]. For the same compound, the AC50 in [18] is 19.2 µM (active); in assay [19], 30.7 µM (active).
Take `C1N2CN3CN1CN(C2)C3`: the result in [1], in [2], in assay [3], in assay [4], in [5] and in assay [6] was inactive. The outcome in [7], in assay [8], in assay [9], in [10], in [11] and in assay [12] was inactive. The outcome in assay [13] was “inactive”; with CD40, CD40 (gene 958), “inactive”; in [15], “inactive”; in [16] it was “inactive”; in [17], “inactive”; in assay [18], “inactive”. Besides, in assay [19], the result was inactive.
As to `O=C(O)CCN(C1(C(=O)NO)CCCC1)S(=O)(=O)c1ccc(Oc2ccc(F)cc2)cc1`, the result in assay [1], in assay [2], in [3], in assay [4], in [5] and in [6] was inactive. The result in [7], in assay [8], in assay [9], in [10], in assay [11] and in [12] was inactive. Also, the outcome in assay [13] was “inactive”; in assay [14] it was “inactive”; with CD40, CD40 (gene 958), “inactive”; in assay [15], “inactive”; in [16], “inactive”; in assay [17] it was “inactive”. Moreover, the result in [18] and in assay [19] was inactive.
